What all share (set-up): scale not given: direction of the effect not stated beside the values
The target in test [1] is Protein translocase subunit SecA (Escherichia coli (strain K12)) (UniProt P10408). The experiment in a line: Assay to Identify E. coli SecA ATPase Inhibitors. Format: functional. The settings on record: 30 µM.
Test [2] concerns the target T1, Ubiquitin-activating enzyme e1, putative (Leishmania donovani (strain BPK282A1)) (UniProt E9BSI1).
T1 sequence (whole entry): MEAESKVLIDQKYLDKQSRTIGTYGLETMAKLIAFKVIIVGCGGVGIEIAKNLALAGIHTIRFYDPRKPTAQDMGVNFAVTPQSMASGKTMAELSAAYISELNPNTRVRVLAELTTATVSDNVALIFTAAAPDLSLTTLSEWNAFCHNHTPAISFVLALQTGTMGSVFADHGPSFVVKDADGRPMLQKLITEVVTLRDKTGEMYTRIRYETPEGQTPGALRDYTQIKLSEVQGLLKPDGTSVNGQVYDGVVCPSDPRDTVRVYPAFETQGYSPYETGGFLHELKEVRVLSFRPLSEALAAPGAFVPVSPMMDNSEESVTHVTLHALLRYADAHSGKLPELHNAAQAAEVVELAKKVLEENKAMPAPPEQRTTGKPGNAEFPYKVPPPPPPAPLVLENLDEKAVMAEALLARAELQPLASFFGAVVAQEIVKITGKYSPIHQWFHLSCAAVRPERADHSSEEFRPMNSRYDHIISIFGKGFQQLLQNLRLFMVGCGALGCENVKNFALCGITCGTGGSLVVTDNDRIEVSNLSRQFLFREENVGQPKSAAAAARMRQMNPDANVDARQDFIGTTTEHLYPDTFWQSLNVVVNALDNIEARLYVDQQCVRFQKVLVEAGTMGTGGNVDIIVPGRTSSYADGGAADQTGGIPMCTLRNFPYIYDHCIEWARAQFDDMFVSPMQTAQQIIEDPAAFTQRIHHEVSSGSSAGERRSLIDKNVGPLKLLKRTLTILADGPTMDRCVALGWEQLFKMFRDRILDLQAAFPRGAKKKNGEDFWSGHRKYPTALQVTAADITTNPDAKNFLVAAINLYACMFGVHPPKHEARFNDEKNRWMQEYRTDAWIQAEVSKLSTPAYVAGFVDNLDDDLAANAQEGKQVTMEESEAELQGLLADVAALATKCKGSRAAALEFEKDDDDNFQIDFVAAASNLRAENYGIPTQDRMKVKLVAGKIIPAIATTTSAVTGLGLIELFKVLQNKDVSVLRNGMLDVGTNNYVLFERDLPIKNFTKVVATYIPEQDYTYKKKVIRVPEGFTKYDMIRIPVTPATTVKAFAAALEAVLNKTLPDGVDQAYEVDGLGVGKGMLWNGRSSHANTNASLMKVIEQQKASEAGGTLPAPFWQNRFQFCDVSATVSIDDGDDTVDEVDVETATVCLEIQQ
The experiment in a line: Leishmania donovani Ubiquitin Activating Enzyme (LdE1). Format: functional. The note with it: 30 µM.

The target in test [3] is AMP-activated protein kinase, AMPK (Homo sapiens) (UniProt P54646+O43741+P54619+Q9UGJ0+Q9Y478+Q13131+Q9UGI9). The experiment in a line: AMP-dependent Kinase enzyme assay. An in vitro enzyme assay that detects ADP turnover that is directly proportional to AMPK activity. This uses naive AMPK that is activated during the assay with MK-8722. Format: functional. The settings on record: 30 µM.

For test [4], the target named is Sialic acid-binding Ig-like lectin 9 (Homo sapiens) (UniProt Q9Y336). The experiment in a line: Hs-Siglec9 ALPHAscreen SOP 20170721. The note with it: 10 µM. In general terms: Alpha assays give light when donor and acceptor beads are brought close together.
Chain of Sialic acid-binding Ig-like lectin 9 (Homo sapiens) (Q9Y336 whole entry): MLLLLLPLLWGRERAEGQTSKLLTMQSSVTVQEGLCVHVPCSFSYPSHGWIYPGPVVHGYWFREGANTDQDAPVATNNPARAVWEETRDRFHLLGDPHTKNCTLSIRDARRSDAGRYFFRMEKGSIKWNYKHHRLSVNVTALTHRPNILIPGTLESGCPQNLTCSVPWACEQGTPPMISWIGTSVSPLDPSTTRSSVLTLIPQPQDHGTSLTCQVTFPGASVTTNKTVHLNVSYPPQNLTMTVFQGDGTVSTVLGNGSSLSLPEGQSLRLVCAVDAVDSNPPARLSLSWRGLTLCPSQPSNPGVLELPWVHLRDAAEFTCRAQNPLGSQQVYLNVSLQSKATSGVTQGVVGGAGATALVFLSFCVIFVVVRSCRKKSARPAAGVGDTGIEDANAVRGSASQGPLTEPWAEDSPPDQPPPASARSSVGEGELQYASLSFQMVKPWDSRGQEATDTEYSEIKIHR
For the next test, the system named is Trypanosoma cruzi. The experiment in a line: Trypanosoma cruzi phosphomannomutase and mannose-1-phosphate guanylyltransferase assay. The note with it: 10 µM. Format: functional.
Test [5] concerns the target T2, Arginase-2, mitochondrial (Homo sapiens) (UniProt P78540).
T2 sequence (whole entry): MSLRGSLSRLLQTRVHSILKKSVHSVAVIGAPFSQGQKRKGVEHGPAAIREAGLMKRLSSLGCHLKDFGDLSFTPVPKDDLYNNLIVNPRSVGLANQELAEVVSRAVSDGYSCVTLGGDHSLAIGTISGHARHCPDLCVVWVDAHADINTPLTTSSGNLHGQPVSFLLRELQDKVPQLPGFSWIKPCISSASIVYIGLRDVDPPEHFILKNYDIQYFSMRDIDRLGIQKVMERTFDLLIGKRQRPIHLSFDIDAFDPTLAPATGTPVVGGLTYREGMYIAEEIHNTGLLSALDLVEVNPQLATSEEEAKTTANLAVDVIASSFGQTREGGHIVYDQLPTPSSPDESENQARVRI
The experiment in a line: in vitro enzyme assay to detect the production of urea directly proportional to the activity of Arginase II. Note: in the data most compounds retested in dose-response had high values. Format: functional. The settings on record: 33.3 µM.

For test [6], the target named is T3, Proteasome subunit beta (Trypanosoma cruzi) (UniProt O96673).
T3 sequence (whole entry): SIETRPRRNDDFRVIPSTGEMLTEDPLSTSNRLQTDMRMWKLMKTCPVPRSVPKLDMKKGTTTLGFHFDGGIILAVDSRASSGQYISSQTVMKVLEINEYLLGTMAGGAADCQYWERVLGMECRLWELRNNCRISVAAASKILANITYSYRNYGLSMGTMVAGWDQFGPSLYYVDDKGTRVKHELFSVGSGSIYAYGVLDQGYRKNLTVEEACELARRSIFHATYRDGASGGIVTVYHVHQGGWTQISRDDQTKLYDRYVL
The experiment in a line: Trypanosoma cruzi proteasome chymotrypsin-like activity (TcProtChymo) assay. Note: in the data most compounds retested in dose-response had high values. Format: functional. The note with it: 9.37 µM.

For another test, the species on record is Homo sapiens. The experiment in a line: To identify inhibition of the IFN signalling (Jak-Stat) pathway via expression of an eGFP reporter gene under the control of an IFN-stimulated response element (ISRE) containing MxA promoter. The note with it: 30 µM. Format: functional.
Test [7] concerns the target T4, Tyrosyl-tRNA synthetase, putative (Trypanosoma cruzi (strain CL Brener)) (UniProt Q4DSP6).
T4 sequence (whole entry): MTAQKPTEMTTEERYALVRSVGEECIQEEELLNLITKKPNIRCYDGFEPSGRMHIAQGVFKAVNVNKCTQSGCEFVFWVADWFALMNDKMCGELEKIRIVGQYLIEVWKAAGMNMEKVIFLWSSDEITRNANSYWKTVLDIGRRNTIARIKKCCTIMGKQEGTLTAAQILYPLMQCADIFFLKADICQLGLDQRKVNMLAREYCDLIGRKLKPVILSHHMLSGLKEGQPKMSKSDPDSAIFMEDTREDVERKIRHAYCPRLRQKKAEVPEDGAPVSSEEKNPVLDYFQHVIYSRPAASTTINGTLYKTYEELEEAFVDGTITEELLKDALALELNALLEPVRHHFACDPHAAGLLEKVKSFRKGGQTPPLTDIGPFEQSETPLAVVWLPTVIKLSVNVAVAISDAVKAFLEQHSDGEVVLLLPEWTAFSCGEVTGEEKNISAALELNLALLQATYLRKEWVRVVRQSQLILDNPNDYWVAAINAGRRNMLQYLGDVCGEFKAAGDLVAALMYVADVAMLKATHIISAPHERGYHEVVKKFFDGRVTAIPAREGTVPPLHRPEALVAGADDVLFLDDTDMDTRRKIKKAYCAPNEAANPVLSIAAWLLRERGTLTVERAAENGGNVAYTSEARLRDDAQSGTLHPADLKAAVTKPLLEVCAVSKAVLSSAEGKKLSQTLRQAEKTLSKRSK
The experiment in a line: Trypanosoma cruzi tyrosyl tRNA synthetase (TcYRS) _High Tyrosine SOP. Note: in the data most compounds retested in dose-response had high values. Format: functional. The settings on record: 30 µM.

Test [8] deals with T4, Tyrosyl-tRNA synthetase, putative (Trypanosoma cruzi (strain CL Brener)). The experiment in a line: Trypanosoma cruzi tyrosyl tRNA synthetase (TcYRS) SOP. The note with it: 30 µM. Format: functional.
Test [9] has as its target Chromo domain-containing protein 1 (Saccharomyces cerevisiae (strain ATCC 204508 / S288c) (Baker's yeast)) (UniProt P32657). The experiment in a line: ScCHD-1 Enzyme Inhibition Assay. Note: in the data most compounds retested in dose-response had high values. Format: functional. The settings on record: 30 µM.

For some of these results: Potency and affinity values are given separately.

Chain of Chromo domain-containing protein 1 (Saccharomyces cerevisiae (strain ATCC 204508 / S288c) (Baker's yeast)) (P32657 whole entry, the tested form may be a part): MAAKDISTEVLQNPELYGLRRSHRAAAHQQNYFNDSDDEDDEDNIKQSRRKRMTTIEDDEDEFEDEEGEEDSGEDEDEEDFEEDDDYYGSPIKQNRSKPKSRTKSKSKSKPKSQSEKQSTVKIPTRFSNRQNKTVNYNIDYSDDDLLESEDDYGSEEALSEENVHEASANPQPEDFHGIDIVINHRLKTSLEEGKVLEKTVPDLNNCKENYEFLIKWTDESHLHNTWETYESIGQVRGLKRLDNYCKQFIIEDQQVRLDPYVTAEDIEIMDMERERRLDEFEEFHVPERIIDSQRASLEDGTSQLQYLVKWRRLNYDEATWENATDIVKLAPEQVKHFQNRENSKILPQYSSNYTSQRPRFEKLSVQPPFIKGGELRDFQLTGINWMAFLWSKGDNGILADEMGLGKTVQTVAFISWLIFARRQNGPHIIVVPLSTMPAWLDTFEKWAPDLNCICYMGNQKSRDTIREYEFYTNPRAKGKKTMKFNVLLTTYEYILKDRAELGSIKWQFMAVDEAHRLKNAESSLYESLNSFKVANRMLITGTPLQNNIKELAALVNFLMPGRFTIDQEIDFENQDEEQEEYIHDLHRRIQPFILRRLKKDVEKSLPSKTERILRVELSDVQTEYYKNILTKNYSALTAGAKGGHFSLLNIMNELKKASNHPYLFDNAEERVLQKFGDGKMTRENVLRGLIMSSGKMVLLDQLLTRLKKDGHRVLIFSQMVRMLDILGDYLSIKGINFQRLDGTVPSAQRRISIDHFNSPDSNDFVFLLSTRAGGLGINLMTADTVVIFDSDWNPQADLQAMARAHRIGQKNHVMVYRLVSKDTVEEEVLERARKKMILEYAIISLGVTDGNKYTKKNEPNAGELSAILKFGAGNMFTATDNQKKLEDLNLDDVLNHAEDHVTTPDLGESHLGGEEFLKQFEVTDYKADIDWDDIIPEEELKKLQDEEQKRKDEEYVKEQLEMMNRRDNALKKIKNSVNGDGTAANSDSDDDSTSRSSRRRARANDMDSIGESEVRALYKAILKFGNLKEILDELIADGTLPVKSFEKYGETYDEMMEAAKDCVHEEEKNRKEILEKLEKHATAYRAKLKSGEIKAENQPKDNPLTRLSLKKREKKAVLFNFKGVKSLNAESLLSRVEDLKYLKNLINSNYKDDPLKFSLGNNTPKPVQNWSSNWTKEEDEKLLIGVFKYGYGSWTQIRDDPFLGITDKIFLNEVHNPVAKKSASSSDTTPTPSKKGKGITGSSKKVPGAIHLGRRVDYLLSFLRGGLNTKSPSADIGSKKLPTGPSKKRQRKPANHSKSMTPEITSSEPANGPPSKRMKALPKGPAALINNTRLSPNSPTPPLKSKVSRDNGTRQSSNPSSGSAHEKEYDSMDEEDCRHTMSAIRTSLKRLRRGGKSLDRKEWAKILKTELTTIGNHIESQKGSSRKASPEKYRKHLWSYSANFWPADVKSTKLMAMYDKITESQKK
Chain of Protein translocase subunit SecA (Escherichia coli (strain K12)) (P10408 whole entry): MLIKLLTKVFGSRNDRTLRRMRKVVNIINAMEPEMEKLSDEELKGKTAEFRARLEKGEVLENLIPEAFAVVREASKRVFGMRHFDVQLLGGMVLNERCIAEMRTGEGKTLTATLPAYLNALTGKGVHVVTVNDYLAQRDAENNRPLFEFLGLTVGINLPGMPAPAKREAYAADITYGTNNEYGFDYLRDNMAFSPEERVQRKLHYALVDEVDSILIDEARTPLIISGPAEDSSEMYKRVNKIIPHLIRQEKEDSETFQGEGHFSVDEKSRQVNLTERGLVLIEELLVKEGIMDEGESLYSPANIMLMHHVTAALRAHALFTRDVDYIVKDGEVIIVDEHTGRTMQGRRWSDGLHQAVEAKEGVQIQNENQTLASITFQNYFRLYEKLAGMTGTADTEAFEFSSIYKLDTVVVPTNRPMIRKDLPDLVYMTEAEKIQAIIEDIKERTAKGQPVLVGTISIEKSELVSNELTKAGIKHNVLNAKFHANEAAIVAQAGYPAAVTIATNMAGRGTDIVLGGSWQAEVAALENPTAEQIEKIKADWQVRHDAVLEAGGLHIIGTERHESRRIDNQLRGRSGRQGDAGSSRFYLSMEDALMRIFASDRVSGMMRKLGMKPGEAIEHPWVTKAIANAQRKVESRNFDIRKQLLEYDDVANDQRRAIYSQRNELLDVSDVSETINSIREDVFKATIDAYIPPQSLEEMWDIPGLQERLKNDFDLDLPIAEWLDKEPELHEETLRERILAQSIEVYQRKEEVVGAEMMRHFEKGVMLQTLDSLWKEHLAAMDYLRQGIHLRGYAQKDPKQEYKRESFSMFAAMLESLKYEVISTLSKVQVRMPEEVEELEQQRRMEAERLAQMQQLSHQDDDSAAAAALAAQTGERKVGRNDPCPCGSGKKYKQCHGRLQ

For the molecule `CCC(=O)N1CCC(Cc2ccccc2-c2ccccc2)(C(N)=O)C1` (stereo not drawn), the Percent Effect in test [1] is -3.32%; in test [2], 13.3%; in test [3] it was 10.4%; in [4], -2.64%; in the test on Trypanosoma cruzi, 3.94%; in [5], 7.69%. For the same molecule, the Percent Effect in [6] is 8.37%; in the test listed under Homo sapiens, 16.6%; in test [7], 1.06%; in test [8] it was 16.7%; in test [9], -4.71%.

Regarding `Cc1ccc(N(C)C2CCN(C(=O)c3ccsc3)CC2)nn1`, the Percent Effect in [1] was -3.77%; in test [2] it was 5.2%; in [3], 5.3%; in [4], 11.4%; with Trypanosoma cruzi, 5.62%; in test [5], -7.47%. The Percent Effect in test [6] is 10.6%; in the test listed under Homo sapiens, 1.47%; in test [7] it was 5.83%; in test [8], 19.5%; in test [9] it was -7.83%.

Take `COC(=O)CN(C)C1CCc2ccccc21` (stereo not drawn): the Percent Effect is -0.581% in test [1]; 15.8% in test [2]; 1.01% in [3]; 8.14% in test [4]; 1.5% in the test with Trypanosoma cruzi; 5.36% in test [5]. Further, the Percent Effect in test [6] is 18.4%; in the test listed under Homo sapiens, -4.6%; in [7] it was 7.35%; in test [8], 9.76%; in [9], -8.13%.

Consider `Cc1nc(CNCC2CCCN2c2cccnn2)cs1` (stereo not drawn), for which the Percent Effect in test [1] is -2.04%; in [2], -2.63%; in test [3], 1.93%; in test [4], 0.202%; in the test on Trypanosoma cruzi, -3.38%; in [5], 6.51%. Also, the Percent Effect in test [6] is -1.84%; in the test filed under Homo sapiens, 14.7%; in test [7], 2.45%; in [8] it was 0%; in [9], 4.5%.

`CC1(C)CN(C(=O)NCCc2ccn(-c3ccccc3)n2)CCO1`: the Percent Effect in test [1] is -4.22%; in test [2], -2.6%; in [3], 8.97%; in test [4], 11.9%; in the test with Trypanosoma cruzi, 1.47%; in test [5], 4%. In addition, the Percent Effect was 2.02% in [6]; 8.51% in the test listed under Homo sapiens; 2.86% in test [7]; 7.06% in test [8]; -12.9% in test [9].

As to `Cc1ccc(N(CC(=O)c2ccc(Br)cc2)C2=NCCCCC2)cc1`, the Percent Effect in [1] is -1.45%; in test [2], -55.3%; in test [3] it was 5.34%; in test [4], 3.76%; in the test on Trypanosoma cruzi, 5.55%; in [5], -11.8%. The Percent Effect is 11% in test [6]; 17.9% in the test listed under Homo sapiens; 4.25% in test [7]; -2.6% in test [8]; -1.8% in test [9].

As for `CCOc1cc(C(=O)N2CCCC(n3cncn3)C2)ccc1C` (stereo not drawn), the Percent Effect was 2.65% in test [1]; -8.11% in [2]; 0.403% in test [3]; -1.22% in [4]; -1.21% in the test on Trypanosoma cruzi; 1.66% in [5]. The Percent Effect in [6] was -7.18%; in the test listed under Homo sapiens, 4.36%; in test [7], 0.99%; in test [8] it was 1.22%; in [9] it was 11.6%.

Consider `O=C(c1n[nH]c2c1CCN(Cc1nccs1)C2)N1CCCC1`, for which the Percent Effect was -4.94% in [1]; 5.41% in test [2]; -4.39% in test [3]; 22.5% in [4]; 4.4% in the test on Trypanosoma cruzi; 0.744% in [5]. The Percent Effect in test [6] is 8.33%; in the test listed under Homo sapiens it was -0.319%; in [7] it was 5.38%; in test [8], 6.17%; in test [9] it was -10.3%.

The values above are taken from ChEMBL document CHEMBL3988442, “University of Dundee, Small-Polar-MMV Screening Library” (2021).
